2 compounds from PubChem BioAssay AID2707 (National Center for Advancing Translational Sciences (NCATS), 2010) can be followed below.

The structures appear in SMILES notation. This is one part of the list. Activity calls are given as the source filed them.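 How the source made its calls: active means potency below 100 µM; inconclusive means dose-dependent response but potency above 100 µM; inactive means the rest.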

In the test the target is 4'-phosphopantetheinyl transferase ffp (Bacillus subtilis) (UniProt Q9F4F7). Put plainly: Gel-Based Assay for Inhibitors of Bacillus subtilis Sfp phosphopantetheinyl transferase (PPTase). To be noted: purified Sfp, gel-based phosphopantetheinylation read-out. The source says: The covalent attachment of a phosphopantetheinyl (4'-PP) arm to a variety of synthases and other proteins is a key posttranslational protein modification. The 4'-PP is installed on the proteins post-translationally from coenzyme A (CoA) on a conserved serine residue by action of phosphopantetheinyl transferase (PPTase) enzymes. Phosphopantetheinylation is essential for synthase activity, and removal of the PPTase gene precludes natural product synthesis in microorganisms, or in the case of fatty acid biosynthesis, renders the organism unviable. PPTase enzymes belong to a distinct structural superfamily. Within bacteria, these enzymes are grouped into two classes based upon primary structure, the AcpS-Type and Sfp-Type PPTases. […]
Sequence of 4'-phosphopantetheinyl transferase ffp (Bacillus subtilis) (Q9F4F7 whole entry, looked up): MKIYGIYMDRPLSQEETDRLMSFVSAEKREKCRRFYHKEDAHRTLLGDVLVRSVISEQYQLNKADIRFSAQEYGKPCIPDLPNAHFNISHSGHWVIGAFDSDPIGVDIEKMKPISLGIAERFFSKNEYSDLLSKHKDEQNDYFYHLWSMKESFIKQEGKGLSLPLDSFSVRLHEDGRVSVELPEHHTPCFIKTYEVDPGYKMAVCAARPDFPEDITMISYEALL
In this assay, compounds were evaluated by monitoring of fluorescence transfer to whole carrier protein substrates via polyacrylamide gel electrophoresis. […]
A DMSO solution of confirmed hits (0.5 microL) was added to a 1.33X enzyme solution (15 microL, containing 26.6 nM Sfp, 66 mM HEPES, 13.3 mM MgCl2, 0.0133% NP-40, 0.133% BSA, pH 7.6). […] Following the run, gels were imaged with a Chemi-Doc Plus imager (Bio-Rad, Hercules, CA) and band intensity quantified using the ImageJ software package. […]
With `CCCOC(=O)Nc1sc2c(c1C(=O)OCC)CCC2`, the outcome was inactive.

On to `Cc1nn2c(c1-c1ccccc1)N=C(c1ccco1)CC2c1ccccc1` (configuration not stated), for which the outcome was inactive.
